Source: PubChem BioAssay (NCATS)
Records with an inconclusive call do not appear. Calls of active or inactive are those of the source. Unless noted, the call rests on the fitted dose curve; in most records, active means well fitted curve in the direction sought with a large enough effect; inconclusive means small, poorly fitted or top-dose-only effect, or another doubt; inactive means no such curve, though single readings can be large; an effect the other way counts as inactive or inconclusive.

Columns and labels:
[1] = system: Zika virus NS2B-NS3 protease (unlinked complex); assay: Primary screen GU Rhodamine qHTS for Zika virus inhibitors: Unlinked NS2B-NS3 protease assay (AID 1347159); further: on the % scale 0 is the no-effect control and ±100 the full control effect; nearly all actives have a fitted effect of over 60% in size
Outline: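 Noncovalent NS2B hydrophilic domain/NS3 protease complex (25 nM final) in 10 mM Tris-HCl pH 8.0, 0.01% Tween 20, preincubated 15 min with compounds (up to 114 microM), then 1.5 microM Rhodamine110 substrate. Fluorescence change over 15 min fitted to 4-parameter Hill.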

[2] = biological target: Calcium and integrin-binding protein 1 (Homo sapiens) (UniProt Q99828); assay: Primary qHTS for Identification of Calcium Integrin Binding Protein 1 (CIB1) Competitor (AID 1508620);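 further: GST tagged CIB1 binding a fluorescein labelled alphaIIb integrin peptide tracer; top concentration of the series differs between compounds; on the % scale 0 is the no-effect control and ±100 the full control effect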
Sequence of Calcium and integrin-binding protein 1 (Homo sapiens) (Q99828 whole entry, looked up): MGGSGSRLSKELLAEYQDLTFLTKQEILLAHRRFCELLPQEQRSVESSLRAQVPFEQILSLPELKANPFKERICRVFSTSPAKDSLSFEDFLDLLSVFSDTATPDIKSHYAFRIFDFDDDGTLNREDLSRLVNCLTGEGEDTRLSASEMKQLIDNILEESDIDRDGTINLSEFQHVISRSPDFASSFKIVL
Outline: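 Fluorescence polarization competition: CIB1-GST (1 uM final) preincubated with compound 15 min at room temperature, then FITC-labeled alphaIIb peptide (100 nM final) added for another 15 min. Polarization read at Ex 480/Em 540.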

[3] = biological target: Cytochrome P450 2D6 (Homo sapiens) (UniProt P10635); assay: Cytochrome P450 family 2 subfamily D member 6 (CYP2D6) small molecule antagonists: luciferase biochemical (cell-free) qHTS assay (AID 1645840; active means well fitted curve in the direction sought with a large enough effect in the repeat runs; an effect the other way counts as inactive or inconclusive; further: potency means the concentration at half of the fitted maximal effect; nearly all actives have a fitted effect of over 55% in size)
Sequence of Cytochrome P450 2D6 (Homo sapiens) (P10635 whole entry, looked up): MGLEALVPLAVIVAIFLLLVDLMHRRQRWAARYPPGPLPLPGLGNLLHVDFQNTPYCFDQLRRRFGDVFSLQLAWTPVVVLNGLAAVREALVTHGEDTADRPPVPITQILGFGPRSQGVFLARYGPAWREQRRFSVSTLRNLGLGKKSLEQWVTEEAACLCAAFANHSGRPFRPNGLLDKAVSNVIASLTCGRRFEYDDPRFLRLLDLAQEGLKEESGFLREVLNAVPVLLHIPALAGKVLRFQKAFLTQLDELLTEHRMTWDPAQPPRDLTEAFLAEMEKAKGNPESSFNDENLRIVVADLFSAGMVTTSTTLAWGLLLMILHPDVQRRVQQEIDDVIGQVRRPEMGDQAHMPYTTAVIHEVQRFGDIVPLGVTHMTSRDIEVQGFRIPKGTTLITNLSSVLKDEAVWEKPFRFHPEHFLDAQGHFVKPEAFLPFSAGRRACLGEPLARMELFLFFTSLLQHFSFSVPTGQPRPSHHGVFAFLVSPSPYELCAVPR
Outline: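 P450-Glo luminescent screen: recombinant CYP2D6 enzyme–proluciferin substrate mix preincubated with compound 10 min at room temperature, then NADPH regeneration added for 1 h at room temperature. Detection reagent added for 20 min; luciferin light read as relative luminescence units.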

[4] = biological target: Cytochrome P450 2C9 (Homo sapiens) (UniProt P11712); assay: Cytochrome P450 family 2 subfamily C member 9 (CYP2C9) small molecule antagonists: luciferase biochemical (cell-free) qHTS assay (AID 1645842; active means well fitted curve in the direction sought with a large enough effect in the repeat runs; an effect the other way counts as inactive or inconclusive; further: on the % scale 0 is the no-effect control and ±100 the full control effect; nearly all actives have a fitted effect of over 55% in size)
Sequence of Cytochrome P450 2C9 (Homo sapiens) (P11712 whole entry, looked up): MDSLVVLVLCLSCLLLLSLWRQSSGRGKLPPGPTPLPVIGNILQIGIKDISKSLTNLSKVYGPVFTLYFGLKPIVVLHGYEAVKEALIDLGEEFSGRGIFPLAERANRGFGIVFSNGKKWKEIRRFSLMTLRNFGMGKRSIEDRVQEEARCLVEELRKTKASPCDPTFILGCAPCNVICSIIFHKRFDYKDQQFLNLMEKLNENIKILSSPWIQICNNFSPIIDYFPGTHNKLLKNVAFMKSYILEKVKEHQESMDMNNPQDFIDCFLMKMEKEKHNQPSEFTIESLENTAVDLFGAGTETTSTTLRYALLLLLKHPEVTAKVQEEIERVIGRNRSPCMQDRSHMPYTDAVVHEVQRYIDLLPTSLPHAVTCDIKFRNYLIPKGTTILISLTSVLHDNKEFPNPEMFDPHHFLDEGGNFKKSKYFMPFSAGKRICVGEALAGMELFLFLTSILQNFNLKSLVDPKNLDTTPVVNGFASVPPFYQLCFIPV
Outline: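 Luminescence, after 20 min with luciferin detection reagent, reflected CYP2C9 turnover during a 1 h NADPH-driven reaction at 37C. Enzyme-substrate mix contained 0.4% bovine serum albumin and was preincubated with compound 10 min at room temperature.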

[5] = Primary redox qHTS assay for identification of artifact compounds. (AID 1845223);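 further: 0% = DMSO and 100% = reference compound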
Outline: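 Amplex Red (25 uM) and HRP (250 mU/mL) in HBSS, with compounds for 15 min, then 250 uM DTT for 30 min, room temperature, dark. Fluorescence 525/598 nm read; normalized to DMSO and 10 uM DA3003; Hill fit.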

[6] = system: HeLa; assay: Primary qHTS to identify gynecologic anti-cancer compounds using libraries of approved drugs and bioactive compounds (AID 1345084); details: Gynecologic cancer cell panel viability, ATPlite luminescence, 48 h; series mostly up to 57.5 µM; further: nearly all actives have a fitted effect of over 55% in size; further: potency means the concentration at half of the fitted maximal effect; on activity change, negative = cytotoxicity: on the % scale 0 is the no-effect control and ±100 the full control effect
Outline: (§1)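 48 h compound exposure at 37 C, 5% CO2; five-point qHTS. ATPlite luminescence readout of cell ATP.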

[7] = system: JEG-3; assay: as above; details: Gynecologic cancer cell panel viability, ATPlite luminescence, 48 h; series mostly up to 57.5 µM
Outline: as §1

[8] = P-glycoprotein substrates identified in KB-8-5-11 adenocarcinoma cell line, qHTS therapeutic library screen (AID 1346987); further: potency means the concentration at half of the fitted maximal effect; nearly all actives have a fitted effect of over 65% in size
Outline: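 Steps: plate 500 KB-8-5-11 cells/well in DMEM + 10% FCS (colchicine removed); pin compounds in dose-response; incubate 72 h, 37 degree C, 5% CO2; add CellTiter-Glo, 5 min; read luminescence.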

[9] = biological target: Catechol O-methyltransferase (Homo sapiens) (UniProt P21964); assay: Confirmatory Screen for Target Class Profiling of Small Molecule Inhibitors of Methyltransferases (AID 1745852); details: MTase-Glo luminescence, SAH detection, recombinant enzyme; measured here: COMT max response; stronger effect = lower value
Sequence of Catechol O-methyltransferase (Homo sapiens) (P21964 whole entry, looked up): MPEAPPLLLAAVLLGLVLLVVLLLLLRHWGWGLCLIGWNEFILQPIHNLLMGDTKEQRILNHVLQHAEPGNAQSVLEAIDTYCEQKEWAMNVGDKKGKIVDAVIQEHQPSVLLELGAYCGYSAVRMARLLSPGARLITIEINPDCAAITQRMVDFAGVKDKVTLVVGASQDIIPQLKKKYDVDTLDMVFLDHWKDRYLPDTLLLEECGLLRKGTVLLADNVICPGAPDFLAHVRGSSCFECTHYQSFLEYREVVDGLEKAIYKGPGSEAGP

[10] = biological target: Guanidinoacetate N-methyltransferase (Homo sapiens) (UniProt Q14353); assay: as above; details: activity change, negative = inhibition: at 57.3 µM (top of the series) unless noted
[11] = biological target: Nicotinamide N-methyltransferase (Homo sapiens) (UniProt P40261); assay: as above; details: MTase-Glo luminescence, SAH detection, recombinant enzyme; measured here: NNMT max response; stronger effect = lower value
Sequence of Nicotinamide N-methyltransferase (Homo sapiens) (P40261 whole entry, looked up): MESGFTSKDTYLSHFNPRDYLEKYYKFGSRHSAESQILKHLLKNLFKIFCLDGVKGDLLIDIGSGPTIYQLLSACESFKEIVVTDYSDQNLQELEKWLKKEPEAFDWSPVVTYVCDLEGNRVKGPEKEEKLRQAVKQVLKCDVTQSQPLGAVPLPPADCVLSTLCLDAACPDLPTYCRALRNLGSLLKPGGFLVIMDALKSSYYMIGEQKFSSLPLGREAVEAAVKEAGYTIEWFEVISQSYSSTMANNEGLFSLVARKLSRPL

[12] = system: CAOV3; assay: Primary qHTS to identify gynecologic anti-cancer compounds using libraries of approved drugs and bioactive compounds (AID 1345084); details: Gynecologic cancer cell panel viability, ATPlite luminescence, 48 h; series mostly up to 57.5 µM; further: nearly all actives have a fitted effect of over 55% in size; further: potency means the concentration at half of the fitted maximal effect; on activity change, negative = cytotoxicity: on the % scale 0 is the no-effect control and ±100 the full control effect
Outline: as §1

[13] = Cytotoxicity counterscreen for inhibitors of SARS-CoV-2 cell entry (AID 1645845; calls by dose curve; further: potency means the concentration at half of the fitted maximal effect; nearly all actives have a fitted effect of over 50% in size)
Outline: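 Expi293F/hACE2 cells seeded overnight; cpd pin-transferred in DMSO, 1 h preincubation, + media, 48 h 37 C 5% CO2; ATPLite 1step luminescence; normalized to cells and no cells.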

[14] = Primary qHTS to identify inhibitors of SARS-CoV-2 cell entry (AID 1645846; calls by dose curve; further: potency means the concentration at half of the fitted maximal effect; nearly all actives have a fitted effect of over 45% in size); details: activity change, negative = inhibition: at 57.1 µM (top of the series) unless noted
Outline: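 HEK293 cells stably expressing human ACE2, pre-treated 1 h with compound, then infected with MLV particles pseudotyped with Wuhan-Hu-1 spike (C-terminal 19-aa truncation). Luciferase luminescence after 48 h at 37 °C, normalised to spike PP and bald PP.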

[15] = system: SKOV3; assay: Primary qHTS to identify gynecologic anti-cancer compounds using libraries of approved drugs and bioactive compounds (AID 1345084); details: Gynecologic cancer cell panel viability, ATPlite luminescence, 48 h; series mostly up to 57.5 µM; further: nearly all actives have a fitted effect of over 55% in size; further: potency means the concentration at half of the fitted maximal effect; on activity change, negative = cytotoxicity: on the % scale 0 is the no-effect control and ±100 the full control effect
Outline: as §1

[16] = system: KB-3-1; assay: Cytotoxic Profiling of Annotated Libraries Using Quantitative High-Throughput Screening (AID 1296008); details: Five cell lines viability, CellTiter-Glo ATP luminescence, 48-72 h; max response: stronger effect = lower value; further: nearly all actives have a fitted effect of over 60% in size; further: potency means the concentration at half of the fitted maximal effect
Outline: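 Compounds were pin-transferred onto cells and incubated 48 or 72 hr at 37 degree Celsius, 95% humidity. CellTiter-Glo was added, plates sat 10 min at room temperature, then ATP-coupled luminescence was imaged as the viability read-out.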

Cc1ccccc1CN1CCC(N2CCC(n3c(=O)[nH]c4ccccc43)CC2)CC1
active: Potency [3] 12000 nM
inactive: Potency [1] | Potency [2] | Potency [4] | Potency [5] | Potency [6] | Potency [7]

CCCCN1[C@@H]2CC[C@H]1CC(OC(c1ccc(F)cc1)c1ccc(F)cc1)C2 (some centres undefined)
active: Potency [8] 18400 nM | Potency [3] 169 nM
inactive: Potency [1] | Potency [2] | Potency [5] | Potency [6] | Potency [7]
0.354%: activity [9]
0%: activity change, negative = inhibition [10]
-14%: activity [11]

CCC1=CC2CN3CCc4c([nH]c5ccccc45)[C@@](C(=O)OC)(C2)[C@@H]13
inactive: Potency [1] | Potency [2] | Potency [5] | Potency [12] | Potency [6] | Potency [7]

C[C@@H]1CN(Cc2ccc(F)cc2)CCN1C(=O)COc1ccc(Cl)cc1NC(N)=O
active: Potency [13] 2510 nM | Potency [14] 2510 nM | Potency [15] 3160 nM
inactive: Potency [1] | Potency [2] | Potency [5] | Potency [6] | Potency [7]

CN[C@@H]1C[C@H]2O[C@@](C)([C@@H]1OC)n1c3ccccc3c3c4c(c5c6ccccc6n2c5c31)C(=O)NC4
active: Potency [16] 130 nM | Potency [6] 282 nM | Potency [15] 316 nM
inactive: Potency [2] | Potency [5]

C=C1[C@@H](C)C2[C@H](Cc3ccccc3)NC(=O)[C@@]23C(/C=C/C[C@H](C)C[C@@](C)(O)/C=C/[C@@H]3OC(C)=O)[C@@H]1O (some centres undefined)
active: Potency [8] 2910 nM
inactive: Potency [1] | Potency [2] | Potency [5] | Potency [12]

C[C@@]1(CO)[C@H](O)CC[C@@]2(C)[C@H]1CC[C@H]1C[C@@H]3C[C@@]12CC[C@]3(O)CO
inactive: Potency [2] | Potency [5] | Potency [12] | Potency [6] | Potency [7]

Nc1ncnc2c1ncn2[C@@H]1O[C@@H]2COP(O)(=S)O[C@H]2[C@H]1O (some centres undefined)
inactive: activity change, negative = inhibition [1] 2.11% [at 19.1 µM] | Potency [2] | redox activity (% of DA3003) [5] -10% [at 11.5 µM] | max response [16] -0.196% | activity change, negative = cytotoxicity [12] 2.86% [at 11.6 µM] | activity change, negative = cytotoxicity [6] 5.24% [at 11.6 µM] | activity change, negative = cytotoxicity [7] 6.35% [at 11.6 µM] | activity change, negative = cytotoxicity [15] 33.4% [at 11.6 µM]
